Screening results as filed in PubChem BioAssay.
JMJD2A Tudor: inhibitors of human JMJD2A Tudor domain; O75164; AlphaScreen JMJD2A-Tudor / H3K4me3 peptide binding; Potency, µM (titrated, usually from 114 µM), for the others: top-dose activity change, negative = inhibition, actives largely listed as inhibitors; 390,000 tested, 4.4% active; AID 504339; note: % is set by controls: 0 for no effect and ±100 for the full control effect; nearly all actives have a fitted effect of over 50% in size
G9a block: inhibitors of human histone lysine methyltransferase G9a. Q96KQ7. G9a H3K9 monomethylation, AlphaScreen, 2 h. Potency, µM (series often up to 102 µM), without a hit: top-dose activity, negative = inhibition, usual class: inhibitors. 350,000 tested, 8.8% active; note: % is set by controls: 0 for no effect and ±100 for the full control effect; nearly all actives have a fitted effect of over 75% in size
Target sequence (Q96KQ7 913-1193 limits assumed): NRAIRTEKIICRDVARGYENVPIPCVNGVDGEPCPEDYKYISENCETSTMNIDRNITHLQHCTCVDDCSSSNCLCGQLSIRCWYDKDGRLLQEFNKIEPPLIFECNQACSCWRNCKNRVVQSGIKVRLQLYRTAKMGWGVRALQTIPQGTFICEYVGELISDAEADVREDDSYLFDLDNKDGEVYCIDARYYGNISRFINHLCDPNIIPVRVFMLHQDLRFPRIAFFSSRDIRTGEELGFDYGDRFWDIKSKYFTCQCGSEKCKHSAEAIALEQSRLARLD
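AlphaScreen detection with an anti-monomethyl H3K9 antibody quantified product after a 2 h room-temperature reaction containing 500 nM biotinylated H3K9 peptide, 20 µM SAM and 20 nM enzyme, which had been preincubated 15 min with compound.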
Sfp inh: Sfp phosphopantetheinyl transferase inhibition; 310,000 tested, 3.5% active; Biochemical Sfp PPTase activity, qHTS; Q9F4F7; Potency, µM, without a hit: largest response in the series, negative = inhibition, usual class: inhibitors; AID 1490;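 note: the enzyme is Sfp with the accession as filed and its product quenches rhodamine fluorescence; 0% = enzyme reaction without inhibitor and -100% = no enzyme wells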
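Step 1, compound plus 15 nM Sfp-PPTase, 15 min, room temperature. Step 2, add rhodamine-CoA (5 uM) and BHQ-2-YbbR (12.5 uM). Step 3, read 525/598 nm fluorescence at 0 and 30 min.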
L3MBTL1 inh: inhibitors of human L3MBTL1; AlphaScreen L3MBTL1–H3K9me1 peptide binding; Potency, µM (top dose mostly 57.1 µM), inactives show at the highest dose activity, negative = inhibition, actives largely listed as inhibitors; 230,000 tested, 0.66% active; AID 485360; note: % is set by controls: 0 for no effect and ±100 for the full control effect; nearly all actives have a fitted effect of over 60% in size
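AlphaScreen assay: L3MBTL1 (50 nM final) was preincubated 30 min at room temperature with biotinylated H3(1-15)K9me1 peptide (75 nM final), then 30 min with library compounds; streptavidin donor and nickel chelate acceptor beads (10 ug/mL final) added, 30 min dark.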
BAZ2B inh: inhibitors of human BAZ2B bromodomain | Potency, µM (titrated, usually from 114 µM), for inactives: at the top dose activity change, negative = inhibition, usual class: inhibitors | 360,000 tested, 4.4% active | Q9UIF8 | AlphaScreen BAZ2B-H3K14Ac peptide displacement; note: % is set by controls: 0 for no effect and ±100 for the full control effect; nearly all actives have a fitted effect of over 60% in size
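Inhibition is scored as reduced AlphaScreen emission. The BAZ2B/b-H3(5-23)K14Ac complex (50 nM each) in PBS pH 7.4, 0.01% Tween-20 meets compound (up to 110 uM) for 30 min at RT before bead addition.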
HP1b binding inh: inhibitors of HP1-beta chromodomain binding to methylated histone tails | P83916 | AlphaScreen HP1-beta / biotin-H3K9me3 peptide binding | Potency, µM (titrated, usually from 114 µM), without a hit: at the highest dose activity change, negative = inhibition, usual class: inhibitors | 390,000 tested, 0.56% active | AID 540317; note: nearly all actives have a fitted effect of over 70% in size
Target sequence (P83916 whole entry, looked up): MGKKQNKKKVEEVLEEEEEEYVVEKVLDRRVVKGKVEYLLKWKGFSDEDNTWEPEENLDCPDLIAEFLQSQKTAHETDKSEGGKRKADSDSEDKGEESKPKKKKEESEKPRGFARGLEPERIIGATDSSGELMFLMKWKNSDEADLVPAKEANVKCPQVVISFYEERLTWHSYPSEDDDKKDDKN
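AlphaScreen: HP1-beta (50 nM) preformed 30 min with biotin-H3(1-18)K9me3 peptide (50 nM) in PBS pH 7.4, 0.01% Tween-20. Compound added for 30 min at RT, then streptavidin donor/nickel chelate acceptor beads (10 ug/mL) for 30 min.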
* marks the source's active call; other numbers are inactive results; ? = inconclusive; · = no result given; ! = not confirmed by another sample; [ ] = remark or other dose. In the library only some 12% were active in any assay of this set; here they are far more common. Calls come from the whole dose curve; as a rule, active = well fitted curve in the direction sought with a large enough effect; inconclusive = small, poorly fitted or top-dose-only effect, or another doubt; inactive = no such curve, though single readings can be large; an effect the other way counts as inactive or inconclusive. Potency is the fitted concentration of half-maximal effect.

SMILES	JMJD2A Tudor	G9a block	Sfp inh	L3MBTL1 inh	BAZ2B inh	HP1b binding inh
N#Cc1cccc(NC(=O)N2CC[C@@]3(CCCN(C(=O)c4cc(C(F)(F)F)cc(C(F)(F)F)c4)C3)C2)c1	·	-1.3%[12.7 µM]	4.6%	·	·	·
O=c1cc(-c2ccc(O)cc2)oc2cc(O[C@@H]3O[C@H](CO)[C@H](O)[C@H](O)[C@H]3O)cc(O)c12	-12.4%	·	6.5%	·	·	63.3%
O=S(=O)(c1cccc(-c2n[nH]c(=S)n2-c2ccccc2Cl)c1)N1CCOCC1	22.4µM*	·	·	1.8%	·	23.3%
COCC(=O)N1CCC2(CC1)CCN(c1ccc(-c3ccccc3)cc1)CC2	·	-21.0%[12.7 µM]	6.5%	·	·	·
CN(CC(=O)Nc1c(Cl)cccc1Cl)C(=O)CCc1nc2sc3c(c2c(=O)[nH]1)CCCC3	-33.8%	21.5%[0.501 µM]	·	?	?	7.2%
COc1ccc(NC(=S)Nc2ccc3nccnc3c2)cc1	-24.9%	?	44.7µM*	-7.0%	-5.0%	-9.6%
O=S(=O)(Nc1ccc(O)c(Sc2nc3ccccc3s2)c1)c1ccc(F)cc1	?	4.6%[59 µM]	2.7%	4.5%	-29.6%	11.3%
Cc1cccc(OCc2n(CC(=O)OC3CC(C)CCC3C(C)C)c3ccccc3[n+]2C)c1 (stereo unspecified)	-34.7%	-4.8%	25.1µM*	-7.5%	-13.4%	-19.5%
CN(C)CCN1C(=O)C(O)=C(C(=O)c2ccco2)C1c1ccccc1F (stereo unspecified)	-15.8%	14.9%[12.7 µM]	9.0%	3.4%[11.4 µM]	7.5%	47.7%
Cc1ccc(C)c(S(=O)(=O)N2CCN(Cc3cc4c(cc3O)OCO4)CC2)c1	31.6µM*	1.41µM*	·	-29.9%	39.8µM*	-29.7%
Cc1ccc(S(=O)(=O)N/N=c2\sc3ccccc3n2C)cc1	-2.2%	0.794µM*	1.9%	3.3%	-10.5%	11.4%
Oc1ccccc1C1C=C(c2ccc3c(c2)OCO3)NC(c2ccc(Br)cc2)N1 (stereo unspecified)	-16.9%[57.1 µM]	·	·	·	·	14.9%[57 µM]
CN(CC(=O)Nc1ccc(N2CCOCC2)cc1)C(=O)CSc1ccccc1F	-13.2%	?	·	-4.1%	1.8%	35.6%
Cc1ccc(CNc2nc3ccccc3c3nc(-c4cccc(C)c4)nn23)cc1	18.5%	25.3%[59 µM]	·	·	4.9%	49.7%
Cc1ccc2[nH]c(O)c(N=Nc3ccccc3[N+](=O)[O-])c2c1	-22.2%	·	·	·	·	12.1%
Cn1ccsc1=NC(=O)c1ccc([N+](=O)[O-])o1	56.2µM*	?	9.4%	·	-30.4%	?
C=C(C)CSc1cc(C)c(C#N)c2nc3ccccc3n12	-12.6%	1.41µM*	31.6µM*	-0.5%	-24.2%	42.6%
O=C(c1cccc(S(=O)(=O)N2CCOCC2)c1)N(Cc1nnc(-c2ccccc2Cl)o1)C1CC1	-19.4%	50.1µM*	·	-1.5%	-4.0%	-2.6%
CCCCNC(=O)COc1ccccc1[N+](=O)[O-]	-11.4%	12.4%[59 µM]	3.8%	15.5%	1.1%	30.3%
Brc1cccc(CN2CCCCCC2)c1	20µM*	25.1µM*	2.4%	-3.3%	?	?
CCCCc1cn([C@@H](CCCCN)C(=O)N2CCNCC2)nn1	56.2µM*	-0.6%[12.7 µM]	15.7%	10.0%	?	34.7%
Oc1cccc(/C=N/Nc2cccc3cccnc23)c1	?	35.5µM*	44.7µM*	?	?	?
CCOC(=O)c1c(NC(=O)COC(=O)Cc2n[nH]c(=O)c3ccccc23)sc(C(=O)NC)c1C	-13.4%	·	·	2.7%	·	37.6%
CCN(C(=O)Cn1nc2c3cc(F)ccc3n(Cc3cccc(C)c3)cc-2c1=O)c1cccc(C)c1	-11.4%	-34.2%[59 µM]	·	·	-17.7%	23.7%
CCOc1ccc(NC(=O)C(c2ccccn2)N(C(=O)CCl)c2ccc(OC)cc2)cc1 (stereo unspecified)	89.1µM*	2µM*	14.1µM*	-10.3%	?	-26.8%
SMILES	JMJD2A Tudor	G9a block	Sfp inh	L3MBTL1 inh	BAZ2B inh	HP1b binding inh
COc1ccc(-c2cc(OC(=O)c3cccc(Cl)c3)c3c(C)oc(C)c3c(=O)c2)cc1	?	14.1µM*	·	·	50.1µM*	0.9%
[O-][n+]1cccc(CO)c1	·	-13.8%[12.7 µM]	1.4%	·	·	·
CN(CCOc1ccc(Cl)cc1)C(=O)C1CCN(C(=O)c2ccc(F)cc2)CC1	-20.0%	21.6%	11.2%	·	-19.5%	23.4%
CCN(Cc1ccccc1)C(=O)CCS(=O)(=O)c1cc2c(cc1Cl)NC(=O)CO2	-3.5%	50.1µM*!	-1.7%	2.5%	4.4%	50.1%
CCCCn1c(N)c(N(CC(C)C)C(=O)c2cccs2)c(=O)[nH]c1=O	-12.4%	?	·	-6.9%	-11.0%	20.7%
NS(=O)(=O)c1ccc(NN=C2CCCCC2)c([N+](=O)[O-])c1	?	8.0%[59 µM]	-1.6%	-15.6%	?	-35.2%
O=C(CSc1nnc(-c2ccncc2)n1-c1ccccc1)Nc1ccc(Br)cc1	10.6%	-7.0%[59 µM]	·	·	3.0%	4.4%
O=C(NCCc1ccccc1)c1ccc(CSc2nc3ccncc3n2Cc2ccccc2)cc1	-5.4%	-9.1%[59 µM]	·	·	-1.3%	44.1%
CCOC(=O)Cc1csc(N/N=C\c2ccccc2OC)n1	-25.8%	·	-4.8%	-3.1%	?	-1.2%
COc1cc(OC)c(OC)cc1/C=C1\CCC/C(=C\c2cc(OC)c(OC)cc2OC)C1=O	28.2µM*	39.8µM*	-12.3%	·	28.2µM*	31.6µM*
CCOc1ccc(NC(C)C(=O)N/N=C/c2cccs2)cc1 (stereo unspecified)	-35.6%	44.7µM*	3.6%	-2.3%	?	-0.3%
CNC(=O)C(=O)NCC1OCCN1S(=O)(=O)c1ccc2c(c1)OCCO2 (stereo unspecified)	11.1%	-3.6%	18.3%	1.5%	-13.7%	21.8%
O=C(NNc1cccc(Cl)c1)c1cccnc1Oc1ccccc1	5.3%	15.8µM*	-4.6%	-10.7%	-4.5%	35.6%
Cc1ccc(-c2csc(N)n2)s1	-27.8%	?	35.5µM*	-8.2%	-37.8%	6.4%
Cc1nc2ncnn2c(C)c1CCC(=O)NCc1ccccc1Cl	-12.5%	0.2%[59 µM]	·	·	1.9%	10.9%
COc1cc2c(cc1/C=C1/NC(=O)N(CC(=O)Nc3ccccc3)C1=O)OCO2	-7.7%	-34.5%	-4.8%	0.5%	-17.8%	3.8%
CN1CCN(NC(=O)CN2C(=O)/C(=C/c3c(Cl)cccc3Cl)SC2=S)CC1	?	56.2µM*	-18.3%	-10.0%	?	19.9%
O=S(=O)(c1cccc(-c2n[nH]c(=S)n2Cc2ccccc2)c1)N1CCOCC1	20µM*	·	-25.7%	-5.1%	-16.1%	20.6%
Clc1ccccc1OCCCCn1ccnc1	-23.2%	4.2%[59 µM]	10.0%	-6.8%	-3.7%	11.1%
O=C(NCc1ccco1)Nc1cccs1	-16.1%	?	17.8µM*	-7.4%	?	-2.9%
CCN1C(=NCCOC)N[C@@H](c2ccccc2)[C@H](C(=O)OC)[C@H]1C	-17.2%	-10.8%[12.7 µM]	3.5%	5.4%	50.1µM*	15.9%
O=c1cc(CN2CCN(S(=O)(=O)c3ccccc3[N+](=O)[O-])CC2)nc2sccn12	-7.1%	39.8µM*	4.3%	1.5%	·	44.9%
